Measurements from the supplement of paper PMC13380429.

System: Vero E6 infected with SARS-CoV-2
Assay: inhibition of SARS-CoV-2 cytopathic effect; higher = more antiviral protection, active = above 15
Details: 48 h

Measured: inhibition of SARS-CoV-2 cytopathic effect

CCC(=O)O[C@H]1CC[C@H]2[C@@H]3CCC4=CC(=O)CC[C@]4(C)[C@H]3CC[C@]12C
inactive: 1 nM -13.2% | 8.33 nM -10.2% | 100 nM -12.5% | 833.33 nM -13.3% | 10000 nM -14%

O=C(O)c1cc(O)c2ccc(Cl)cc2n1 [7-chlorokynurenic-acid]
inactive: 1 nM 1.64% | 8.33 nM 1.28% | 100 nM 1.02% | 833.33 nM 1.24% | 10000 nM 1.89%

COCc1nnc(N2CC(Oc3ccc(F)cc3Cl)C2)n1-c1ccc(OC)nc1
inactive: 1 nM -1.23% | 8.33 nM -3.96% | 100 nM -0.12% | 833.33 nM -1.42% | 10000 nM -1.43%

O=c1oc(-c2ccc(C(F)(F)F)cc2)nn1Cc1cc(Cl)ccc1O
inactive: 1 nM -2.43% | 8.33 nM -1.09% | 100 nM 3.13% | 833.33 nM 3.7% | 10000 nM 13.8%

Cc1cc(-c2nc3cc(F)ccc3s2)ccc1NC(=O)[C@@H](N)CCCCN [phortress]
inactive: 1 nM -1.03% | 8.33 nM -0.88% | 100 nM -0.54% | 833.33 nM -2.21% | 10000 nM -5.43%

CCOc1cc(N2CCC(O)CC2)ccc1Nc1ncc2c(n1)N(C)c1ccccc1C(=O)N2C
inactive: 1 nM 1.68% | 8.33 nM 1.49% | 100 nM 1.28% | 833.33 nM -1.36% | 10000 nM -1.31%

C[C@@H]1CN(c2c(F)c(F)c3c(=O)c(C(=O)O)cn(C4CC4)c3c2F)C[C@H](C)N1 [orbifloxacin]
inactive: 1 nM -6.82% | 8.33 nM -2.82% | 100 nM -5.64% | 833.33 nM -4.29% | 10000 nM -4.52%

CCCCCCCCCCCCCCCCCCCCCCCCCCCCO [1-octacosanol]
inactive: 1 nM 1.47% | 8.33 nM 3.47% | 100 nM 4.36% | 833.33 nM -0.37% | 10000 nM 1.08%

c1cc(CN2CCCCC2)cc(OCCCNc2nc3ccccc3s2)c1 [zolantidine]
inactive: 1 nM 0.78% | 8.33 nM 3.51% | 100 nM 1.37% | 833.33 nM 4.09% | 10000 nM 4.6%

CN1C(=O)CN=C(c2ccccc2)c2cc(Cl)ccc21 [diazepam]
inactive: 1 nM -0.19% | 8.33 nM 0.35% | 100 nM 1.99% | 833.33 nM 0.56% | 10000 nM 0.22%

COC(=O)c1cnn(-c2ccc(F)cc2F)c1/C=N/NC(=S)NC(C)(C)C
inactive: 1 nM -1.1% | 8.33 nM 0.05% | 100 nM 2.03% | 833.33 nM 3.03% | 10000 nM 6.39%

CCCCNc1ccc(C(=O)OCCN(C)C)cc1 [tetracaine]
inactive: 1 nM 2.75% | 8.33 nM -1.31% | 100 nM -0.22% | 833.33 nM -2.39% | 10000 nM 0.71%

N=C(N)NC(=N)Nc1cccc(Cl)c1 [m-chlorophenylbiguanide]
inactive: 1 nM 4.17% | 8.33 nM 4.54% | 100 nM 0.58% | 833.33 nM -7.74% | 10000 nM -1.2%

C#C[C@]1(O)CC[C@H]2[C@@H]3CCC4=CC(=NO)CC[C@@H]4[C@H]3CC[C@@]21CC (mixture of isomers) [norelgestromin]
inactive: 1 nM -0.39% | 8.33 nM -1.06% | 100 nM 1.68% | 833.33 nM 2.43% | 10000 nM 2.14%

CCCN1CC(NS(=O)(=O)N(CC)CC)CC2Cc3c(O)cccc3CC21 (stereo not given) [quinagolide]
inactive: 1 nM -1.57% | 8.33 nM -0.18% | 100 nM -0.29% | 833.33 nM -13.8% | 10000 nM -6.37%

CCCCNc1cc(C(=O)O)cc(S(N)(=O)=O)c1Oc1ccccc1 [bumetanide]
inactive: 1 nM 0.26% | 8.33 nM 2.83% | 100 nM 0.69% | 833.33 nM 1.71% | 10000 nM 1.07%

NC(=O)N/N=C/c1ccc([N+](=O)[O-])o1 [nitrofurazone]
inactive: 1 nM 0.32% | 8.33 nM 0.46% | 100 nM -1.2% | 833.33 nM -0.04% | 10000 nM 0.07%

N=C(N)c1ccc(N2CCN(C3CCN(CC(=O)O)CC3)CC2)cc1
inactive: 1 nM -1.25% | 8.33 nM 0.6% | 100 nM 0.06% | 833.33 nM -0.33% | 10000 nM 1.5%

O=C1NCCN1c1ncc([N+](=O)[O-])s1 [niridazole]
inactive: 1 nM 0.2% | 8.33 nM -2.07% | 100 nM -4.84% | 833.33 nM -1.39% | 10000 nM -4.56%

Cc1nc(=O)c2cc(CN(C)c3ccc(C(=O)N[C@@H](CCC(=O)O)C(=O)O)s3)ccc2[nH]1 [raltitrexed]
inactive: 1 nM -0.77% | 8.33 nM 5.47% | 100 nM 1.2% | 833.33 nM -4.47% | 10000 nM -1.82%

CC[C@H](Nc1ncnc2[nH]cnc12)c1nc2cccc(F)c2c(=O)n1-c1ccccc1 [idelalisib]
inactive: 1 nM -1.64% | 8.33 nM 2.2% | 100 nM 1.98% | 833.33 nM 3.57% | 10000 nM -3.36%

COc1cc2ncnc(Nc3ccc(F)c(Cl)c3)c2cc1NC(=O)/C=C/CN1CCCCC1 [dacomitinib]
inactive: 1 nM -4.89% | 8.33 nM -7.71% | 100 nM -13.6% | 833.33 nM -15.7% | 10000 nM -20.6%

O=C(NCc1ccc(OC(F)(F)F)cc1)C1c2ccccc2C(=O)N1C1CCOCC1 (stereo not given)
inactive: 1 nM -3.69% | 8.33 nM -4.75% | 100 nM -1.62% | 833.33 nM -1.7% | 10000 nM 2.59%

O=C(Nc1ccc(OC(F)(F)F)cc1)c1sccc1NCc1ccnc2ccccc12
inactive: 1 nM -2.32% | 8.33 nM 3.56% | 100 nM 4.81% | 833.33 nM 4.77% | 10000 nM 5.44%

COc1cc(N2CCN(C)CC2)ccc1Nc1nccc(-c2cn(C)c3cnccc23)n1
active: 10000 nM 40.7%
inactive: 1 nM 0.14% | 8.33 nM -0.24% | 100 nM 2.63% | 833.33 nM -0.7%

CCC(=O)O[C@@H]1CC(=O)O[C@H](C)C/C=C/C=C/[C@H](OC(C)=O)[C@H](C)C[C@H](CC=O)[C@H](O[C@@H]2O[C@H](C)[C@@H](O[C@H]3C[C@@](C)(OC(C)=O)[C@@H](OC(=O)CC)[C@H](C)O3)[C@H](N(C)C)[C@H]2O)[C@H]1OC [miocamycin]
inactive: 1 nM 2.92% | 8.33 nM 1.39% | 100 nM 1.33% | 833.33 nM 3.25% | 10000 nM -2.09%

NCCCNCCSP(=O)(O)O [amifostine]
inactive: 1 nM 5.31% | 8.33 nM 3.29% | 100 nM 4.42% | 833.33 nM 1.87% | 10000 nM 3.86%

CNC(=O)c1cc(COc2nnc(Nc3ccc(Cl)cc3)c3ccoc23)ccn1 [telatinib]
inactive: 1 nM 0.06% | 8.33 nM 2.23% | 100 nM -1.3% | 833.33 nM 0.04% | 10000 nM 0.53%

C[C@@H]1CCC[C@H](C)N1NC(=O)c1ccc(Cl)c(S(N)(=O)=O)c1 [clopamide]
inactive: 1 nM -1.53% | 8.33 nM 2.77% | 100 nM 0.22% | 833.33 nM 5.88% | 10000 nM -2.61%

CC(C)CNc1ccnc(NCc2csc(-c3ccccc3)n2)n1
inactive: 1 nM 0.06% | 8.33 nM 1.07% | 100 nM 0.03% | 833.33 nM 0.39% | 10000 nM -2.77%

Cc1c(C)c2c(c(C)c1O)CC[C@@](C)(CCC[C@H](C)CCC[C@H](C)CCCC(C)C)O2 [vitamin-E]
inactive: 1 nM 3.32% | 8.33 nM 3.3% | 100 nM 2.84% | 833.33 nM 0.81% | 10000 nM 0.23%

Cc1ccccc1OCC(O)CO (stereo not given) [mephenesin]
inactive: 1 nM -1% | 8.33 nM 0.27% | 100 nM 0.3% | 833.33 nM -0.01% | 10000 nM 1.77%

Cc1sc(C)c(C(=O)NC2(c3ccc(C(=O)O)cc3)CC2)c1Cc1ccc(C(F)(F)F)cc1
inactive: 1 nM -1.32% | 8.33 nM -0.56% | 100 nM -0.49% | 833.33 nM -1.38% | 10000 nM 1.12%

CCC(C(=O)O)c1ccc(CC(C)C)cc1 (stereo not given) [butibufen]
inactive: 1 nM -2.32% | 8.33 nM -1% | 100 nM 1.35% | 833.33 nM 2.34% | 10000 nM -0.15%

CCOC(=O)C1=C(C)NC(C)=C(C(=O)OC)C1c1cccc(Cl)c1Cl (stereo not given) [felodipine]
inactive: 1 nM 1.65% | 8.33 nM 3.36% | 100 nM 5.39% | 833.33 nM 4.84% | 10000 nM 1.57%

Cc1cc(Cn2nnc3c(-c4ccco4)nc(N)nc32)ccc1N [vipadenant]
inactive: 1 nM 3.17% | 8.33 nM 2.89% | 100 nM 2.73% | 833.33 nM -0.18% | 10000 nM 0.65%

COC1CCN(c2cccc(-c3cc(NC(C)=O)nc(-n4nc(C)cc4C)n3)n2)CC1
inactive: 1 nM 0.48% | 8.33 nM 2.72% | 100 nM 2.53% | 833.33 nM 1.74% | 10000 nM -0.2%

CO[C@]12C[C@@H](COC(=O)c3cncc(Br)c3)CN(C)[C@@H]1Cc1cn(C)c3cccc2c13 [nicergoline]
inactive: 1 nM 0.73% | 8.33 nM -1.36% | 100 nM -1.54% | 833.33 nM 0.48% | 10000 nM -0.35%

COC(=O)C(c1ccccc1)C1CCCCN1 (stereo not given)
inactive: 1 nM -1.97% | 8.33 nM -1.71% | 100 nM -1.37% | 833.33 nM -1.52% | 10000 nM -0.37%

CN1CCc2c(c3ccccc3n2Cc2ccccc2)C1 [mebhydrolin]
inactive: 1 nM -0.15% | 8.33 nM 2.44% | 100 nM 1.76% | 833.33 nM -0.47% | 10000 nM -1.08%
